# Screens (PubChem)
# TrxR1 inh = qHTS Assay for Inhibitors of Mammalian Selenoprotein Thioredoxin Reductase 1 (TrxR1): qHTS. recombinant rTrxR1, NADPH fluorescence consumption, selenite substrate. Potency, µM (titrated, usually from 114 µM), for the others: at the highest dose activity change, negative = inhibition, hits mostly inhibitors. actives 1% (n = 390,000); further: on the % scale 0 is the no-effect control and ±100 the full control effect; nearly all actives have a fitted effect of over 65% in size
#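 Rat TrxR1 (90 nM in the dispensed reagent) was pre-reduced with 400 uM NADPH for 5 min at room temperature, then incubated with compound for 15 min. After 400 uM selenite was added, NADPH fluorescence (Ex 340/Em 450 nm) was followed for 8 min.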
# TrxR1 substrate = qHTS Assay for Substrates of Mammalian Selenoprotein Thioredoxin Reductase 1 (TrxR1): qHTS | actives 0.01% (n = 390,000) | Potency, µM (series often up to 114 µM), for the others: top-dose activity change, negative = substrate turnover | Thioredoxin reductase 1, cytoplasmic (Rattus norvegicus), O89049 | purified TrxR1 substrate turnover, NADPH consumption readout | AID 588456, 2011; further: on the % scale 0 is the no-effect control and ±100 the full control effect; nearly all actives have a fitted effect of over 50% in size
#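 Rat TrxR1, dispensed at 90 nM, was prereduced with 400 uM NADPH (final) for 5 min at ~22 deg C, then incubated with compound 15 min before 400 uM selenite. A first-read NADPH fluorescence drop versus no-compound background flagged substrates.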
# mIDH1 inhibitor = qHTS for Inhibitors of mutant isocitrate dehydrogenase 1 (IDH1): qHTS; IDH1-R132H enzyme, NADPH consumption, diaphorase/resazurin fluorescence; Potency, µM (highest dose often 76.6 µM), inactives show top-dose activity change, negative = inhibition, most hits filed as inhibitors; actives 0.093% (n = 390,000); AID 602179, 2012; further: on the % scale 0 is the no-effect control and ±100 the full control effect; nearly all actives have a fitted effect of over 65% in size
# Target sequence (O75874 whole entry R132H, stated change not applied): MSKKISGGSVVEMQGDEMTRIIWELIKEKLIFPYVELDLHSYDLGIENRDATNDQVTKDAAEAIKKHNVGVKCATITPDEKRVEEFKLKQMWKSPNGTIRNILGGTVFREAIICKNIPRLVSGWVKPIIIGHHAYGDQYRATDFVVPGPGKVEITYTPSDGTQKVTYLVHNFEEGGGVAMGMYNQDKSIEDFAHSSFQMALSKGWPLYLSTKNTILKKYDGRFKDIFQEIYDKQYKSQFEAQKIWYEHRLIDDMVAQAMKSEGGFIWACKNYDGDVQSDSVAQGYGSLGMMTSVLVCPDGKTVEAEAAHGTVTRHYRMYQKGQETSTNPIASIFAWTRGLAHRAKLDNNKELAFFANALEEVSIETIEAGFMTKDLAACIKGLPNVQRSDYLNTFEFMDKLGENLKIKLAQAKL
#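 IDH1-R132H (0.5 ug/mL dispensed) in pH 7.5 Tris buffer was preincubated 30 min with compound, then given a substrate mix of 0.016 mM NADPH and 2 mM alpha-KG for 80 min at room temperature; remaining NADPH was read by diaphorase/resazurin fluorescence.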
# Nrf2 inh = Nrf2 qHTS screen for inhibitors | A549 ARE-Fluc reporter, luciferase luminescence, 18-24 h | Potency, µM (doses to about 46 µM), inactives show at the top dose activity change, negative = inhibition, actives largely listed as inhibitors | actives 2.1% (n = 360,000); further: on the % scale 0 is the no-effect control and ±100 the full control effect; nearly all actives have a fitted effect of over 60% in size
#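 Nrf2 function is reported as luminescence of an ARE-controlled luciferase in A549 cells. Compounds were tested at several concentrations, and a CellTiter-Fluor read on the same wells flagged cytotoxicity.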
# A549 viability = Nrf2 qHTS screen for inhibitors: counterscreen for cytotoxicity. A549 ARE-Fluc cells, CellTiter-Fluor viability, 18-24 h. Potency, µM (top dose mostly 46 µM), for the others: top-dose activity change, negative = cytotoxicity, hits mostly inhibitors. actives 0.16% (n = 390,000). AID 504648, 2011; further: on the % scale 0 is the no-effect control and ±100 the full control effect
#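 A549 ARE_Fluc cells in 5% FBS OPTI-MEM were exposed to compounds in concentration-response for 18-24 h at 37 deg C. Viability was read by CellTiter-Fluor fluorescence (Ex 405/Em 525) after 30 min, before the luciferase read.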
# Mito fusion yeast = qHTS Assay for Small Molecule Inhibitors of Mitochondrial Division or Activators of Mitochondrial Fusion; S. cerevisiae fusion-defective mutant growth rescue, CellTiterGlo 48 h; Potency, µM (series often up to 46.1 µM), inactives show at the top dose growth rescue (activation), most hits filed as activators; actives 0.23% (n = 320,000); further: % of control where 0% means no effect; nearly all actives have a fitted effect of over 45% in size
#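 S. cerevisiae fusion-defective temperature-sensitive mutants (e.g. fzo1-1, mgm1-5) grown 48 h at 37C in YPEG (ethanol/glycerol non-fermentable) medium with 23 nl compound per well; growth rescue read as CellTiterGlo luminescence.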
# Starred values were filed as active, the others as inactive; i = inactive; ? = inconclusive; · = not tested or not shown; [ ] = dose if it differs, or a comment. Compounds with a hit are over-represented: about 3.1% of the library has one in this group of screens. The call rests on the fitted dose curve; in most records, active means well fitted curve in the direction sought with a large enough effect; inconclusive means small, poorly fitted or top-dose-only effect, or another doubt; inactive means no such curve, though single readings can be large; an effect the other way counts as inactive or inconclusive. Potency means the concentration at half of the fitted maximal effect.
SMILES,TrxR1 inh,TrxR1 substrate,mIDH1 inhibitor,Nrf2 inh,A549 viability,Mito fusion yeast
COc1ccccc1-n1c(-c2ccccc2)c[nH]c1=S,0.3%,6.7%,6.6%,-0.8%,12.8%,?
CCc1c(C)c2ccc(O)c(CN3CCCC3)c2oc1=O,22.4µM*,i,9.2%,10.3%,10.0%,3.4%
CCn1c(Cl)c(C=O)s/c1=N\S(=O)(=O)c1ccccc1,1.41µM*,-4.1%,-11.9%,?,?,-8.8%
Cc1ccc(N2C(=O)CCSC23C(=O)N(Cc2ccc(F)cc2)c2ccccc23)cc1 (stereo not drawn),10.9%,-6.1%,?,-23.0%,-11.0%,·
CCOc1ccc(CNC(=O)CN2C(=O)C(c3ccccc3)Oc3cccnc32)cc1 (stereo not drawn),-0.7%,-1.9%,4.1%,5.0%,-2.3%,-5.9%
Cc1ccc(NC(=O)CNc2cccc(Br)c2)cc1S(=O)(=O)N1CCOCC1,15.1%,2.2%,-10.2%,20.6µM*,?,·
CCc1ccc(S(=O)(=O)/N=C2/C=C(Sc3ncn[nH]3)C(=O)c3ccccc32)cc1,?,7.94µM*,20.3%,-26.8%,?,-19.1%
COC(=O)c1ccc(C2Nc3c(C)cc(C)cc3C3C=CCC32)cc1 (stereo not drawn),3.98µM*,13.9%,-9.7%,4.3%,-11.0%,·
O=C(C[n+]1cccc2cc(Cl)ccc21)c1ccc2c(c1)CCCC2,18.0%,12.4%[0.0914 µM],·,·,·,·
COc1cc2c(cc1OC)C(C(=O)NC1CC1)C1c3ccccc3CCN1C2=O (stereo not drawn),1.4%,-0.5%,-8.8%,-9.4%,-14.2%,·
NC(=S)N=Nc1ccc(NN=C(N)N)cc1,20µM*,-9.2%,16.9%,-17.0%,?,-0.5%
O=C(CSc1ccc(-c2ccco2)nn1)c1ccc(F)cc1,8.91µM*,-4.3%,9.2%,25.2%,-4.7%,-6.9%
Cc1cccnc1CCNC(=O)CC1C(=O)NCCN1CC1CCCCC1 (stereo not drawn),-12.2%,1.9%,31.7%,23.1µM*,1.9%,2.6%
CCCc1cc(=O)oc2c3c(cc(OCC(=O)NCc4ccncc4)c12)OC(C)(C)CC3,-40.2%[57.1 µM],90.9%[57.1 µM],-28.9%,11.6µM*,?,4.5%
CCc1ccc(CNC(=O)c2cc3c(C)nc4ccccc4c3o2)cc1,5.1%[57.1 µM],-2.8%[57.1 µM],-0.4%,14.6µM*,-25.3%,16.1%
NCCN(Cc1ccc(Cl)c(Cl)c1)c1ccc(Br)cn1,-10.6%,-4.0%,·,19.5%,7.4%,·
Cc1c(C)c2ccc(O)c(CN3CCCC3)c2oc1=O,?,i,7.3%,-1.4%,10.4%,1.3%
CS(=O)(=O)N(CC(=O)NC1CCCCC1)Cc1ccc(F)cc1,37.1%[57.1 µM],-17.1%[57.1 µM],7.1%,4.1%,3.6%,3.5%
COc1ccc(/C=C2/SC(=S)N(CCCC(=O)Nc3ccccc3C(=O)O)C2=O)cc1,3.6%,-6.3%,-0.7%,?,-1.7%,2.5%
Cc1cc(OCC(=O)N2CCc3ccccc3C2)c2c(-c3ccccc3)cc(=O)oc2c1,19.5%[57.1 µM],5.4%[57.1 µM],-3.2%,16.4µM*,-18.8%,?
Cc1nc([N+](=O)[O-])c(N2CCOCC2)n1Cc1ccccc1,6.6%,-8.5%,-1.7%,0.0%,-2.8%,-5.1%
COc1ccccc1C1N=C(Nc2nc3ccccc3o2)NC2=C1C(=O)CC(C)(C)C2 (stereo not drawn),23.3%,12.7%,·,2.5%,-2.8%,·
COc1ccccc1CNC(=O)CSc1nc(=O)[nH]c2c1CCC2,15.0%[57.1 µM],6.1%[57.1 µM],-2.2%,·,-4.1%,·
Cc1ccc(S(=O)(=O)N2CCOCC(=O)NCCOCCNC(=O)COCC2)cc1,-5.8%,-1.4%,8.9%,7.0%,-1.0%,3.2%
COc1ccc2[nH]cc(/C=C/c3cc[n+](C)cc3)c2c1,-7.5%,-5.9%,0.0%,10.3µM*,?,-3.4%
SMILES,TrxR1 inh,TrxR1 substrate,mIDH1 inhibitor,Nrf2 inh,A549 viability,Mito fusion yeast
COc1ccc(-c2noc(CCC(=O)NC3CCCCCC3)n2)cc1,22.7%,1.0%,14.1%,16.1%,1.3%,29.7%
C=CCNc1nc(N)c([N+](=O)[O-])c(Nc2ccccc2OC)n1,12.9%,-4.3%,-1.1%,20.6µM*,-19.4%,-39.8%
COc1ccc(-c2nc(NC(=O)c3c(C)noc3C)sc2C)cc1,22.4%[57.1 µM],11.6%[57.1 µM],0.6%,?,-16.8%,12.9%
O=C(Nc1ccccc1)c1csc(-c2ccccc2)n1,12.2%[11.4 µM],6.9%[57.1 µM],9.8%,?,-2.5%,0.0%
COc1ccc(C2c3c(N)nc(Cc4ccccc4)nc3Oc3ccc4ccccc4c32)cc1OC (stereo not drawn),·,·,·,?,-11.0%,·
COc1ccc(CC(=O)Nc2cccc(-c3nnc(-c4ccco4)o3)c2)cc1,-0.5%,-1.1%,4.2%,6.51µM*,?,-2.9%
O=C(c1ccccc1Br)N(Cc1ccco1)C1CCS(=O)(=O)C1 (stereo not drawn),-3.0%,4.9%,0.0%,21.3%,-2.8%,·
CC(C)(C)n1ncc2c(=O)n(Cc3ccc(Cl)c(SC(F)(F)F)c3)cnc21,2.2%,-6.8%,·,·,·,·
CCOc1cc(/C=N/NC(=O)CSc2nncn2C)ccc1OCC(N)=O,20.8%[57.1 µM],4.7%[57.1 µM],0.0%,1.6%,2.2%,-0.8%
CCOc1ccc(N(CC(=O)Nc2cccc(F)c2)S(=O)(=O)c2c(C)noc2C)cc1,-7.0%,-9.4%,-16.0%,13µM*,-16.5%,3.8%
Fc1ccc(COc2cccc(CNCc3ccncc3)c2)cc1,13.5%[57.1 µM],-2.5%[57.1 µM],7.2%,14.6µM*,-1.0%,-0.8%
O=[N+]([O-])c1cccnc1N1CCC(c2cc(-c3cccc(C(F)(F)F)c3)n[nH]2)CC1,0.9%,-9.0%,2.2%,20.6µM*,?,9.0%
